Only some compounds are listed: those with a hit (about 2.4% of all), similar ones and a draw of the others.
D2 antagonist: antagonizes the human D2 dopamine receptor; HEK293 TREx D2 cells, calcium flux, dopamine EC80; inhibition, % at 10 µM; 340,000 compounds, 2% hits; AID 485344; in the data active means inhibition above about 30%; inactive means below that, where a call was filed
Target sequence (P14416 whole entry, looked up): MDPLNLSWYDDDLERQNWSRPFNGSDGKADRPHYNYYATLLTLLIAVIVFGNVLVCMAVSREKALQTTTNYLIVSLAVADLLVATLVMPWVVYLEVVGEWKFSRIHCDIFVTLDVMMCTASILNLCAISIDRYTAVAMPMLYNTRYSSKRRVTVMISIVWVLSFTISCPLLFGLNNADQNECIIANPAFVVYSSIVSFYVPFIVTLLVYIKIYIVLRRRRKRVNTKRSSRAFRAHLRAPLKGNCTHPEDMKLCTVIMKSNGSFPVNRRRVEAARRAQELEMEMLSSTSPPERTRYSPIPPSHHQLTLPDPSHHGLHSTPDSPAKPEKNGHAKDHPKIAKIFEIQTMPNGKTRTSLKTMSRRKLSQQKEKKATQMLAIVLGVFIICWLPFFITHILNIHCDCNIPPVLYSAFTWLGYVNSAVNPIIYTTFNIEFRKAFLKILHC
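HEK293 T-REx D2 cells, tet-induced, calcium dye no-wash. Cpd pintool add, 180 s kinetic, then EC80 DA, 180 s kinetic. Ca flux read.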
D2 PAM-1: D2 dopamine receptor (human) potentiation. HEK293 T-REx D2, calcium flux, EC20 dopamine potentiation. potentiation, % at 10 µM. 340,000 compounds, 0.34% hits;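 active means potentiation over 3 SD above the plate norm, cut at about 30% in these data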
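Tetracycline-induced HEK293 T-REx cells force-coupled to calcium signalling expressed D2; compounds were pin-added after a 10 s baseline, read kinetically 180 s, then an EC20 dopamine challenge followed with a further 180 s calcium read.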
D2 ag-1: agonists of human D2 dopamine receptor (beta-arrestin) | P14416 | DiscoveRx PathHunter D2 beta-arrestin, luminescence, 90 min; 100% = 57 uM dopamine signal | activation, % (test concentration not listed) | 360,000 compounds, 0.084% hits; in the data active means activation above about 40%; inconclusive means between about 15% and that limit
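Agonist mode: compounds alone added to overnight-plated D2 PathHunter cells for 90 min at 37 C, with 57 uM final dopamine (EC100) defining full response. Beta-arrestin recruitment detected by chemiluminescent reagent, read after 1 h at ambient temperature.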
D2 PAM-2: human D2 receptor positive allosteric modulation. P14416. DiscoveRx D2 beta-arrestin cells, luminescence, 90 min; 100% = 57 uM dopamine signal. potentiation, % (no concentration beside the values). 360,000 compounds, 0.23% hits. AID 624464; in the data active means potentiation above about 50%; inconclusive means mostly about 30% to 49%
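PathHunter D2 cells, attached overnight at 37 deg C, received compound in DMSO plus dopamine at EC20 (50 nM final) for 90 min at 37 deg C. Beta-arrestin recruitment was read as luminescence after 1 h with detection reagent at ambient temperature.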
D2 ag-2: activates the human D2 dopamine receptor; P14416; HEK293 T-REx D2 cells, calcium flux agonist mode; activation, % at 2 µM; 340,000 compounds, 0.53% hits;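 active means activation over 3 SD above normal in the single-dose calcium agonist read, cut at about 30% in these data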
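In this primary screen, compounds producing a positive calcium signal within 180 s of addition to tetracycline-induced, force-coupled HEK293 Trex D2 cells are flagged; cells are dye-loaded with a no-wash calcium kit beforehand.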
Of the large screens only hits and unclear results are named; the others gave an inactive call; ! = a repeat was not active.

Cc1ccc(Cn2c(CNC(=O)Cc3cccc([N+](=O)[O-])c3)nc3cccnc32)cc1	none (no result: D2 antagonist, D2 ag-1, D2 PAM-2)
COc1cc(=O)[nH]c(SCc2c(F)c(F)c(F)c(F)c2F)n1	D2 PAM-1 95
Cc1c(Cl)cccc1NS(=O)(=O)c1ccccc1	none (no result: D2 antagonist, D2 PAM-1, D2 ag-2)
COc1ccc(S(=O)(=O)N2CCC(N3CCCCC3)CC2)cc1	none
O=[N+]([O-])c1cc(-c2nnc(C34CC5CC(CC(C5)C3)C4)o2)cc([N+](=O)[O-])c1	D2 ag-1 inconclusive, D2 PAM-2 145
CN(C)c1nc2n(c(=O)n1)C(C#N)CS2 (stereo unspecified)	D2 antagonist 33
Cc1[nH]n2c(=O)c3c(nc2c1-c1ccc(Cl)cc1)CCC3	D2 antagonist 74.8
N#Cc1ccc(Nc2ccccc2)c(N)c1	D2 antagonist 31
COc1ccccc1OCC(=O)Nc1ccc2c(c1)OCO2	D2 antagonist 32
Oc1ccccc1N1CCN(C(c2ccccc2)c2ccccc2)CC1	D2 antagonist 30
Cc1cccc2cc(CN(C(=O)c3cccc(Cl)c3)c3ccccc3)c(=O)[nH]c12	none (no result: D2 antagonist, D2 ag-1, D2 PAM-2, D2 ag-2)
O=C(NNC(=S)NC(=O)C12CC3CC(CC(C3)C1)C2)c1ccncc1	D2 ag-2 66
COc1cc(NC(=O)NCCn2nnc3cc(S(=O)(=O)N(C)C)ccc32)cc(OC)c1OC	none (no result: D2 antagonist, D2 ag-1, D2 PAM-2)
Cc1cc(Cl)ccc1OCC(=O)N(Cc1ccc(N(C)C)cc1)CC1CCCO1 (stereo unspecified)	none (no result: D2 antagonist, D2 ag-1, D2 PAM-2)
CC(C)c1ccccc1NC(=O)CNCCOc1ccccc1F	D2 antagonist 46, D2 ag-2 31
CS(=O)(=O)c1ccc2nc(NC(=O)c3cc([N+](=O)[O-])cc([N+](=O)[O-])c3)sc2c1	D2 ag-1 inconclusive, D2 PAM-2 99.2
CCOC(=O)c1ccc(NC(=O)C(C)N(c2ccc(OCC)cc2)S(C)(=O)=O)cc1 (stereo unspecified)	none (no result: D2 antagonist, D2 ag-1, D2 PAM-2)
Cc1cc(C)c(NC(=O)Cn2nc(-c3ccncc3)ccc2=O)c(C)c1	none (no result: D2 antagonist, D2 ag-1, D2 PAM-2)
CCN1C(=O)[C@H]2[C@@H](c3ccc(C)cc3)N3C(=O)N(c4ccccc4)C(=O)[C@@]3(Cc3ccc(Cl)cc3)[C@H]2C1=O	none
Fc1cccc(CSc2ncnc3c2oc2ccccc23)c1	D2 antagonist 31
COc1ccc(NC(=O)COc2ccc(C(=O)NC3CCCc4ccccc43)cc2OC)cc1 (stereo unspecified)	D2 PAM-1 36
Cc1ccsc1/C=N/NC(=O)c1nnn(-c2nonc2N)c1-c1ccc2c(c1)OCO2	none
Cc1nc(SCC(=O)Nc2ccc(F)cc2)c(C#N)c(C)c1CC(=O)c1ccc(Br)cc1	D2 antagonist 44.1
CCOc1ccc(NC(=O)Cn2c(=O)n(CCCCCC(=O)NCc3ccccc3)c(=O)c3sccc32)cc1	none (no result: D2 antagonist, D2 ag-1, D2 PAM-2)
Cc1ccccc1OCCOCCN1CCCCCC1	none (no result: D2 antagonist, D2 ag-2)
CCOc1cc2sc(N3CCC(C(=O)Nc4ccc(C)cc4C)CC3)nc2cc1Br	none (no result: D2 antagonist, D2 ag-1, D2 PAM-2)
Cc1cc(C)c(NC(=O)c2c(C)oc3c2C2=NCCN2C=N3)c(C)c1	none (no result: D2 antagonist, D2 ag-1, D2 PAM-2)
CC(=O)c1cccc(N2C(=NC(=O)CCc3ccccc3)SC3CS(=O)(=O)CC32)c1 (stereo unspecified)	D2 antagonist 32
COc1cccc(/C=N/Nc2ccc(C(=O)O)cc2)c1O	D2 PAM-2 79
N/C(=N\OC(=O)c1cccc(Cl)c1)c1cccnc1	D2 ag-1 inconclusive, D2 PAM-2 138.0
O=C(Nc1ccc2c(c1)OCO2)C1CCN(Cc2cc3c(cc2O)OCO3)CC1	D2 antagonist 35
CCOC(=O)N/N=C/c1cc(OC)c(O)c(OC)c1	none
Cc1ccc(Cc2nc3ccccc3nc2SCC(=O)Nc2ccc3c(c2)OCO3)cc1	none (no result: D2 antagonist, D2 ag-1, D2 PAM-2)
O=c1oc2ccccc2n1CCn1c2ccccc2c2nc3ccccc3nc21	D2 PAM-1 76
O=S(=O)(c1ccccc1)N1CCN(C(=S)NCCc2ccccc2)CC1	D2 antagonist 38
CCc1ccc(NC(=O)CSC2=Nc3ccccc3C3=NC(CC(=O)NCc4ccc5c(c4)OCO5)C(=O)N23)cc1 (stereo unspecified)	none (no result: D2 antagonist, D2 ag-1, D2 PAM-2)
COc1ccc(CNc2nc(NCc3ccc(OC)cc3)c3[nH]cnc3n2)cc1	D2 antagonist 41.6
O=C(c1ccccc1)N1CCN(CC(O)COc2ccc(Br)cc2)CC1 (stereo unspecified)	none
N#CC[C@H](Cc1ccccc1)N1CCN(Cc2ccccc2)CCC1=O	none
CCOC(=O)c1ccc(OC(=O)c2cn(-c3ccc(C)cc3)c(=O)c3ccccc23)cc1	none (no result: D2 antagonist, D2 ag-1, D2 PAM-2)
O=C(CCN1CCN(Cc2ccccc2)CC1)Nc1ccc(OCc2ccccc2)cc1	D2 antagonist 42
Cc1ccc(C(=O)Nc2ccc3oc(-c4cc(Br)ccc4Cl)nc3c2)cc1	none (no result: D2 antagonist, D2 ag-1, D2 PAM-2)
CC(=O)N1c2ccccc2C(=O)C1N1CCN(c2cc(Cl)ccc2C)CC1 (stereo unspecified)	none (no result: D2 antagonist, D2 ag-1, D2 PAM-2)
CCN(CC(O)CON=C1c2ccccc2-c2ccccc21)S(=O)(=O)c1ccc(C)cc1 (stereo unspecified)	D2 antagonist 34.1
CCOC(=O)N1CCN(C(=O)CN(c2cccc(Cl)c2)S(=O)(=O)c2ccccc2)CC1	none (no result: D2 antagonist, D2 ag-1, D2 PAM-2)
Nc1ccn([C@H]2CC[C@@H](CO)O2)c(=O)n1	D2 antagonist 37!
Cc1ccc(C(=O)NC2(C(F)(F)F)C(=O)Nc3c2c(=O)[nH]c(=O)n3CCc2ccccc2)cc1 (stereo unspecified)	none (no result: D2 antagonist, D2 ag-1, D2 PAM-2)
Cc1ccc(-c2nnn3c2nc(NCC(C)c2ccccc2)c2ccccc23)cc1 (stereo unspecified)	none (no result: D2 antagonist, D2 ag-1, D2 PAM-2)
Cc1c(Cl)cccc1NS(=O)(=O)c1ccc(-c2cnc(C3CC3)o2)cc1	none (no result: D2 antagonist, D2 ag-1, D2 PAM-2)
COc1cccc(C2NC(=O)NC(C)=C2C(=O)Nc2ccc(C)cc2)c1OC (stereo unspecified)	D2 antagonist 31.0
O=C(CSc1oc(-c2ccc(F)cc2)nc1S(=O)(=O)c1ccc(Cl)cc1)c1ccccc1	none (no result: D2 antagonist, D2 ag-1, D2 PAM-2)
COc1ccccc1CNC(=O)CCc1c(C)c2cc3c(C)coc3cc2oc1=O	none (no result: D2 antagonist, D2 ag-1, D2 PAM-2)
O=C(O)[C@H]1CCCC[C@H]1C(=O)NCCc1ccccc1	D2 antagonist 45
COc1ccc(OC)c(NC(=O)CSc2cn(CC(=O)N3CCOCC3)c3ccccc23)c1	none (no result: D2 antagonist, D2 ag-1, D2 PAM-2, D2 ag-2)
C=Cc1ccc(N=Cc2c(O)ccc3ccccc23)cc1	D2 antagonist 44
COc1ccc(/C=C/C(=O)NCC(=O)N/N=C/c2cc(Br)ccc2OC)cc1	D2 antagonist 69
COc1cccc(C(=O)NC2=NC(c3ccccc3F)CC(=O)N2)c1 (stereo unspecified)	none (no result: D2 antagonist, D2 ag-1, D2 PAM-2)
COC(=O)c1c(-c2cccs2)csc1NC(=O)c1ccc(C)cc1	none (no result: D2 antagonist, D2 ag-1, D2 PAM-2)
CCCCS(=O)(=O)CC(COc1ccccc1)OC(=O)c1ccccc1 (stereo unspecified)	D2 antagonist 35
